Screening data deposited in PubChem by National Center for Advancing Translational Sciences (NCATS).
Most compounds without a hit are left out; they make up all but 15% or so of the library.
TDP1 cell noCPT: qHTS for Inhibitors of human tyrosyl-DNA phosphodiesterase 1 (TDP1): qHTS in cells in absence of CPT; DT40 Tdp1-/- hTDP1 cells, no CPT, ATP luminescence, 48 h; Potency, µM (titrated, usually from 46.2 µM), usual class: inhibitors; 420,000 compounds, 15% hits; AID 686978, 2013; note: nearly all actives have a fitted effect of over 55% in size
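Chicken DT40 Tdp1-/- cells complemented with human TDP1, screened without camptothecin (DMSO vehicle only), 400 cells/well. Compounds pin-transferred, cells incubated at 37 °C for at least 48 hr. Growth read as ATP-dependent luminescence (CellTiter-Glo, 30 min at RT).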
12-LOX inh: ALOX12 (human) lipoxygenase inhibition | purified 12hLO, xylenol orange hydroperoxide absorbance | Potency, µM (top dose mostly 108 µM), actives largely listed as inhibitors | 580,000 compounds, 1.1% hits | AID 1671190
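Purified human 12hLO at 150 nM in 25 mM Hepes, 0.01% Triton X-100, pH 7.0, preincubated 15 min at room temperature with compound. Reaction started with 40 uM arachidonic acid, 30 min at room temperature. Hydroperoxide measured by Fe-xylenol orange, 573/405 nm absorbance ratio.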
RORg inh: inhibitors of mouse ROR gamma transcriptional activity. Drosophila S2 Gal4-RORgamma UAS-luciferase reporter, 20 h. 310,000 compounds, 5.4% hits. Potency, µM (highest dose often 53.6 µM), most hits filed as inhibitors; note: nearly all actives have a fitted effect of over 60% in size
Target sequence (P51450 whole entry, looked up, the tested form may be a part): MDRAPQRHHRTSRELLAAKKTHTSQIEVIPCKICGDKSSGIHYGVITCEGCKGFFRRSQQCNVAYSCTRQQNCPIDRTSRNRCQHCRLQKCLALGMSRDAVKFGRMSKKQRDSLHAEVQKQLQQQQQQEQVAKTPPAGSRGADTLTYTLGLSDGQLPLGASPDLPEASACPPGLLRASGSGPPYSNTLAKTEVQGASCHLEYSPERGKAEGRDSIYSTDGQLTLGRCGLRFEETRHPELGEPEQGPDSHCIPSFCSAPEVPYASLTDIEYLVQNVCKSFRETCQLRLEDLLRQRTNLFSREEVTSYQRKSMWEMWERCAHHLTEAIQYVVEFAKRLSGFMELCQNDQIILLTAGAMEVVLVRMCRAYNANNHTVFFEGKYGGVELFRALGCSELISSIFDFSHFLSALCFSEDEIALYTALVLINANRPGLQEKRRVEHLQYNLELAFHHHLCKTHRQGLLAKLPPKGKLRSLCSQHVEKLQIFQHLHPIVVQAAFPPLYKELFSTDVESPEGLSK
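Using a luciferase readout, inhibitors were identified by reduced reporter activity in Drosophila cells coexpressing a copper-inducible Gal4–ROR gamma fusion and UAS-driven Photinus luciferase, incubated 20 hr after 700 uM copper sulfate.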
ELG1 repair inh: blocks ELG1-dependent DNA repair in HEK293T cells; Potency, µM (top dose mostly 46.1 µM), usual class: inhibitors; AID 504467; 330,000 compounds, 2.3% hits; HEK293T ELG1-luciferase reporter, luminescence, 16 h; DNA damage induced by 5-fluorouridine; note: nearly all actives have a fitted effect of over 55% in size
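Quantitative HTS, concentration-response format. 2,000 cells/well co-treated with 5-fluorouridine and compound, 16 hr in 5% CO2 at 37 °C; ONE-Glo luminescence read after 30 min.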
DT40 TDP1 CPT: DT40-hTDP1 cell growth loss with CPT; AID 686979; Potency, µM (doses to about 46.2 µM), actives largely listed as inhibitors; chicken DT40 Tdp1-/-;hTDP1 cells + 20 nM CPT, ATP luminescence, 48 h; 420,000 compounds, 12% hits; note: nearly all actives have a fitted effect of over 55% in size
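Chicken DT40 Tdp1-/- cells stably complemented with human TDP1 were seeded at 400 cells/well in medium containing 20 nM camptothecin, exposed to pin-transferred compounds, and grown at 37 °C for at least 48 hr. Viability was read as ATP luminescence.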
VP16 counter: Gal4-VP16 reporter inhibition counter-screen | Drosophila S2 Gal4-VP16 UAS-luciferase, luminescence, 20 h | AID 2546 | 310,000 compounds, 3.5% hits | Potency, µM (series often up to 53.6 µM), actives largely listed as inhibitors;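 note: Gal4-VP16 expression switched on by copper sulfate through the metallothionein promoter; nearly all actives have a fitted effect of over 50% in size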
Hits are given with their value; – = inactive; ? = inconclusive; · = no result given; ! = not active in a repeat; [ ] = another dose, or the depositor's remark. Calls come from the whole dose curve; as a rule, active = well fitted curve in the direction sought with a large enough effect; inconclusive = small, poorly fitted or top-dose-only effect, or another doubt; inactive = no such curve, though single readings can be large; an effect the other way counts as inactive or inconclusive.

SMILES	TDP1 cell noCPT	12-LOX inh	RORg inh	ELG1 repair inh	DT40 TDP1 CPT	VP16 counter
Cc1cccc(NC(=O)c2cnc3ccccn3c2=O)c1	–	–	2.51µM	?	–	?
O=C(NC1CC1)c1ccc2c(c1)OCCCO2	·	–	·	·	·	·
COc1ccccc1C(=O)Nc1cc(-c2ccc(C)cc2)no1	13µM!	?	–	?	?	–
COc1cccc(NC(=O)CN(C)C(=O)c2ccc(-c3ccc(Cl)cc3)o2)c1	?	–	·	–	?	·
CC(=O)N1CCN(c2ccc(NC(=O)c3cc4ccccc4o3)cc2)CC1	?	–	?	?	?	–
CCOC(=O)c1cc([N+](=O)[O-])cc([N+](=O)[O-])c1Sc1ncnc2nc[nH]c12	2.6µM	–	·	·	1.8µM	·
O=C(COc1ccccc1[N+](=O)[O-])Nc1cccc(S(=O)(=O)N2CCCC2)c1	21µM	–	·	16µM	23µM	·
Cc1cccc(-n2ccnc2SCC(=O)N2CCCc3ccccc32)c1C	21µM	–	–	–	18µM	–
O=C(NC1CCCC1)C1CCC(CNS(=O)(=O)c2cccs2)CC1 (configuration not stated)	–	–	–	–	–	–
COc1cccc(NC(=O)C2CCCN(S(=O)(=O)c3c(C)nn(C)c3C)C2)c1 (configuration not stated)	14.6µM	–	·	·	?	·
COc1cccc(Oc2c(C)oc3cc(OC(=O)N4CCOCC4)ccc3c2=O)c1	·	–	·	·	·	·
COc1cccc(-c2sc3ccc(OC)cc3c2C#CCC(C)O)c1 (configuration not stated)	?	?	·	–	?	·
Cn1c(=O)c2c(nc(NCCCN3CCOCC3)n2Cc2ccccc2Cl)n(C)c1=O	·	–	·	·	·	·
O=C(Cc1ccccc1)N1CCC(N2CC(OCC3CC3)C23CCOCC3)CC1 (configuration not stated)	·	–	·	·	·	·
CC1=C[C@@H](CO)[C@H](C(C)C)C[C@H]1CC(=O)NCc1cccnc1	·	–	·	·	·	·
CC(C)N(Cc1nccn1C)C(=O)c1ccc2oc(CCCc3ccccc3)nc2c1	23.1µM	–	–	–	18.4µM	–
C=CCNC(=O)COC(=O)c1cc(C)nc2ccccc12	·	–	·	·	·	·
COc1cc(-c2nnc(-c3ccc(S(=O)(=O)c4ccccc4)cc3)o2)cc(OC)c1OC	11.6µM	?	–	?	11.6µM	–
CN(Cc1ccc(Cl)cc1)C(=O)CNC(=O)C12CC3CC(CC(C3)C1)C2	?	–	·	?	18µM	·
COc1cc(CNC(=O)c2nc(-c3ccccc3)oc2C)cc(OC)c1OC	·	–	·	·	·	·
CN(C)/C=C/C(=O)c1cccc(Cl)c1	–	–	–	?	–	10µM
O=C(C1CC1)N1CCc2cc(Br)cc(S(=O)(=O)N3CCN(c4cccc(C(F)(F)F)c4)CC3)c21	8.2µM	–	·	·	?	·
CCOC(=O)c1cc(-c2ccc(F)cc2)n(CCC(=O)NCCc2ccc(C)cc2)c1C	20.6µM	?	·	·	?	·
Cc1cc(N2CCN(c3cccc(C(F)(F)F)c3)CC2)n2ncnc2n1	23µM	–	–	–	?	–
O=C(CCSc1nnc(NC2CC2)s1)Nc1ccccc1F	·	–	·	·	·	·
SMILES	TDP1 cell noCPT	12-LOX inh	RORg inh	ELG1 repair inh	DT40 TDP1 CPT	VP16 counter
CCN1CC(CNc2nccc(-c3c(C)nn(C)c3C)n2)CC1=O (configuration not stated)	·	–	·	·	·	·
C[C@@]12C(=O)N(c3ccc(C(F)(F)F)cc3)C(=O)N1[C@@H]1c3ccccc3OC[C@@H]1[C@H]2c1ccccc1	10µM	·	?	–	7.3µM	–
Cc1ccccc1CN1C2=NCCCN2c2ccccc21	18µM	–	–	?	18µM	–
CCOc1ccc(CNC(=O)c2cc3c(=O)n(C)c4ccccc4c3s2)cc1	2.6µM	–	·	·	9.2µM	·
O=C(NCc1ccccc1)c1ccc(Cn2c(=O)c3cccn3c3cccnc32)cc1	–	–	·	·	–	·
CC(C)CNC(=O)c1cccc2c(-c3cccc(C(N)=O)c3)coc12	?	–	·	·	23µM	·
O=[N+]([O-])c1ccc(/C=N/Nc2ncccc2[N+](=O)[O-])s1	1.3µM	–	·	·	1.5µM	·
CN(CC(=O)Nc1ccc(F)cc1)C(=O)c1ccc(-c2ccc(F)cc2)o1	21µM	–	·	·	?	·
O=C(c1cn(C/C=C/c2ccccc2)nn1)N1CCCN(C2CCCCC2)CC1	·	–	·	·	·	·
CC1=C(C)CC(C(=O)NC(c2ccccc2)c2ccccc2)C(C(=O)O)C1 (configuration not stated)	·	–	·	·	·	·
COc1ccccc1C(=O)Nc1c(C(=O)Nc2ccccc2F)oc2ccccc12	25.9µM	–	·	·	20.6µM	·
C[C@H]1[C@@H](NS(=O)(=O)c2cc(Cl)cc(Cl)c2)CC[C@@]23CCCN2C(=O)CCC[C@@H]13	·	–	·	·	·	·
CC(C)(C)c1ccc(OCCC(=O)OCC(=O)Nc2cccnc2Cl)cc1	16.4µM	–	·	–	?	·
O=C(N/N=C/C=C/c1ccccc1)c1ccc(Br)cc1	–	–	3.2µM	–	–	4.5µM
COc1ccc(-c2cc(C(=O)c3c(N)n(C)c(=O)n(C)c3=O)c3ccccc3n2)cc1	?	–	14.1µM	?	–	11.2µM
Cc1ccc(-c2cc(-c3ccc(Cl)cc3)c(C#N)c(N)n2)o1	9.2µM	?	–	–	6.51µM	?
CC(OC(=O)c1nn(C(C)C)c(=O)c2ccccc12)C(=O)Nc1nc(-c2ccccc2)cs1 (configuration not stated)	·	–	·	·	·	·
CC1(C(=O)Nc2cnc3ccccc3c2)CCN1C(=O)CCc1ccccc1 (configuration not stated)	18.4µM	–	·	·	18.4µM	·
COC(=O)Cn1c(=O)c2c(nc(-n3nc(C)cc3C)n2Cc2ccc(F)cc2)n(C)c1=O	·	–	·	·	·	·
COc1ccc(N(C(=O)c2ccc(Br)o2)C2C=CS(=O)(=O)C2)cc1 (configuration not stated)	13µM	–	–	–	13µM	–
CCOc1cc(N2CCOCC2)c(OCC)cc1NC(=O)C(C)(C)C	?	–	–	–	–	–
CC(=O)N1C[C@H]2CON(C)[C@H]2C[C@H]1c1cccc(-c2cc(Cl)cc(Cl)c2)c1	23µM	–	·	·	?	·
O=C(O)c1ccc(NC(=O)c2ccc(Br)o2)c(NC(=O)c2ccc(Br)o2)c1	·	–	·	·	·	·
